# Reference: PubChem BioAssay AID720517 (National Center for Advancing Translational Sciences (NCATS), 2013)
# Results filed as inconclusive are left out. Values without a mark were called inactive. Calls follow the shape of the dose curve; as a rule, active = well fitted activation curve with a large enough effect; inconclusive = small, poorly fitted or top-dose-only effect; inactive = flat fitted curve, though single readings scatter.
# Assay: qHTS for Inhibitors of Cell Surface uPA Generation: FP59 Counterscreen for Cherry-picked Compounds; also: 0% is about no effect
# Settings: FP59 anthrax toxin cytotoxicity counterscreen, cells; series mostly up to 115 µM; activity (protection from FP59): at the top concentration
row,Structure (SMILES),activity (protection from FP59) [%]
1,O=C(COc1cccc2ccccc12)NNC(=O)c1cnccn1,-0.155
2,COc1cc(C2NC(=O)NC(C)=C2C(=O)OCC2CCCCC2)ccc1O (stereo not drawn),-0.645
3,COc1ccc(S(=O)(=O)c2c(O)c3ccc(C(=O)Nc4ccccc4)cc3[nH]c2=O)cc1,-1.37
4,Cc1ccc(Cl)cc1NC(=O)c1ccccc1OCC(=O)N1CCOCC1,-0.889
5,Cc1ccc2c(c1)N(CC(=O)NCCCc1ccccc1)C(=O)c1cccnc1O2,-1.38
6,COc1ccc(C(CNC(=O)C(C)Oc2ccc(Br)cc2)N2CCCC2)cc1 (stereo not drawn),-1.39
7,Cc1cccc(C(=O)NCC(=O)OCC(=O)NC2CCCCCCC2)c1,-1.42
8,COc1ccc(/C=C/C(=O)Nc2ccccc2Cl)cc1S(=O)(=O)N1CCOCC1,-0.992
9,Cc1cc(C)n2c(SCC#N)nnc2n1,-0.579
10,CCC1(CC)NC(=O)N(CC(=O)OCC(=O)c2cc(C)c(C)cc2C)C1=O,-1.2
11,Cc1cc2c(cc1S(=O)(=O)Nc1ccc(F)cc1)n(C)c(=O)c(=O)n2C,-0.932
12,O=C(O)CNC(=S)N(Cc1ccccc1)Cc1cccnc1,-0.536
13,CC(C)c1ccc(C2/C(=C(\O)c3ccc4c(c3)OCCO4)C(=O)C(=O)N2CCN2CCOCC2)cc1 (stereo not drawn),-1.4
14,CCOC(=O)c1c(NC(=O)CC2SC(N)=NC2=O)sc2c1CCC(C)C2 (stereo not drawn),0.548
15,CNS(=O)(=O)c1cc(-c2nnc(Nc3ccc(CC(N)=O)cc3)c3ccccc23)ccc1C,-0.159
16,CC1(C(=O)OCC(=O)Nc2ccc(Cl)cn2)CC1(Cl)Cl (stereo not drawn),-0.887
17,Cc1cc(C)cc(NC(=O)C(OC(=O)c2ccc(O)cc2)c2ccccc2)c1 (stereo not drawn),5.79
18,CC(=O)c1ccc2c(c1)c1ccccc1n2CC(C)C,-1.24
19,COc1ccccc1NNC(=O)C(O)(c1ccccc1OC)c1ccccc1OC,-1.17
20,O=C(Nc1ccc(Cl)cn1)C1CCCN(c2ncnc3c2nc2n3CCCCC2)C1 (stereo not drawn),2.43
21,Cc1ccc([C@H]2C(C(=O)O)=CC[C@@H](c3cccc(C)c3)N2S(=O)(=O)c2ccc(C)cc2)cc1,-0.513
22,O=C(Cc1ccc(Cl)cc1)c1c[nH]c(C(=O)NCCCn2ccnc2)c1,-1.08
23,CCN(CC)CCCn1c2c(c(SCC(=O)Nc3cccc4ccccc34)nc1=O)CCC2,-1.61
